Screening results: PubChem, several laboratories
Rows were chosen to be rich in hits. Some 5.9% of all compounds tested hit in one or more screens of this group.
HSP90 inh – inhibitors of HSP90 luciferase refolding in rabbit reticulocyte lysate; luciferase refolding luminescence, 3 h; inhibition, % at 5.6 µM; 290,000 tested, 0.91% active;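 active = inhibition above the screen-wide mean plus 3 SD, computed separately per campaign, cut at about 16% in these data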;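 note: 0% = DMSO wells and 100% = 60 µM geldanamycin wells; inhibitors lower the luminescence because luciferase stays unfolded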
AHR activator – activates the human aryl hydrocarbon receptor; AHR-responsive luciferase reporter cells, luminescence; activation, % at 5 µM; 320,000 tested, 2.5% active; AID 2796; in the data active = activation above about 47%;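 note: 0% = vehicle wells and 100% = reference agonist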
HSF1 inh – HSF1 inhibition | NIH3T3-HGL HSE-luciferase, MG132-induced, luminescence 8 h; active compounds read low | activity change, negative = inhibition, % at 7.5 µM (by protocol) | 300,000 tested, 0.77% active | AID 2098;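 active = more than half of replicate wells show activity change below -50%, luminescence cut by over half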;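 note: luciferase reports HSF-1 transcriptional activity via heat shock element; 0% = median of DMSO wells and -100% = zero luminescence signal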
GAA850 FXN act – frataxin GAA850 promoter activation. HEK293 lucGAA850 FXN promoter luciferase reporter, 24 h; percent of 10 µM SAHA response. 360,000 tested, 0.56% active. activation, % at 6 µM;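 active = activation above the average of all compounds screened plus 3 SD, cutoff fixed separately per campaign, cut at about 7.5% in these data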;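 note: 0% = DMSO wells and 100% = 10 µM SAHA wells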
HSF1 activator – increases HSF-1 driven luciferase reporter signal | NIH3T3-HGL HSF-1 luciferase reporter, MG132, 8 h; 100% = twice DMSO control signal | AID 504408 | activation, % at 9 µM | 300,000 tested, 1.7% active;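 active = mean replicate activation of at least 50% with a set share of replicates each reaching 50%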;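 note: 0% = median of the neutral control wells and 100% = twice that signal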
NR0B1 inh – inhibitors of human orphan nuclear receptor DAX1 (NR0B1) | P51843 | HEK293 Gal4-DAX1 luciferase reporter, luminescence | inhibition, % at 6.75 µM | 340,000 tested, 0.99% active | AID 504766;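 active = inhibition above the mean over all tested compounds plus 3 SD, cut at about 4.2% in these data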;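 note: 0% = DAX1-transfected cells with DMSO and 100% = empty-vector control cells with DMSO; inhibition shows as a rise in luminescence from relieved DAX1 repression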
Target sequence (P51843 207-470 limits assumed): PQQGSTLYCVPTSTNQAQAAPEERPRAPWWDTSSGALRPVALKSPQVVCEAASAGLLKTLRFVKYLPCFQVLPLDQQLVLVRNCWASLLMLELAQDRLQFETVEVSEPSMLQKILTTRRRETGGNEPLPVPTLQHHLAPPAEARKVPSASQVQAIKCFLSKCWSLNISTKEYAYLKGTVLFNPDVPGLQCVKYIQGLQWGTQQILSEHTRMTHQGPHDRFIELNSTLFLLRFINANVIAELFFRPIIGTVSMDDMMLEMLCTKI
An asterisk follows results filed as active; / = not tested or not shown.

SMILES	HSP90 inh	AHR activator	HSF1 inh	GAA850 FXN act	HSF1 activator	NR0B1 inh
Cc1cc(=O)oc2cc(OCC(=O)N3C[C@H]4C[C@@H](C3)c3cccc(=O)n3C4)ccc12	-2	0	-2	1	0	2
COc1ccc(-c2cc(=NCCC(=O)O)c3cc(C)ccc3o2)cc1	5	/	20	1	39	2
CN(C)C1(CNC(=O)c2cc(S(=O)(=O)N3CCOCC3)c(Cl)cc2Cl)CCCCC1	/	-1	-7	-1	-5	0
C=CCc1ccc(OC)cc1	/	-1	/	0	/	4.5*
COc1ccc(-c2nn(CCC#N)cc2C(=O)Nc2ccccc2Br)cc1[N+](=O)[O-]	0	2	/	3	/	4.9*
CCn1c(O)c(C=Nc2ccc(N3CCOCC3)c(Br)c2)c(=O)n(CC)c1=S	-4	0	-67*	-3	-72	0
CSc1nc(Cl)c(Br)c(N2CC2)n1	/	/	/	0	/	4.6*
O=C1NC(=O)[C@]2(Cc3ccccc3N3CCN(c4ccccc4)CC32)C(=O)N1Cc1ccccc1 (some centres not stated)	-1	9	22	1	65*	2
COc1ccc(-c2cc(=Nc3ccccc3)c3cc(C)ccc3o2)cc1	0	-10	18	5	66*	-1
CCn1nc(-c2cccs2)nc2c(=O)n(C)c(=O)nc1-2	/	/	/	-14	/	-6
C=CCn1c(O)c(C(CC)=NCc2ccco2)c(=O)[nH]c1=O	-5	2	21	1	66*	4.9*
N[C@@H](Cc1c[nH]c2ccccc12)c1nnc(SCc2ccc(F)cc2)o1	-5	/	1	2	22	-1
Nc1ccc(N=Nc2ccccc2)cc1	4	-4	5	-1	6	2
CCCCn1c(O)c(/C=C2/C=CC=N2)c(=O)[nH]c1=O	-3	5	-2	-1	-8	5.4*
Fc1cccc(F)c1-c1nc(-c2ccc(Cl)cc2)no1	-3	73*	14	5	24	2
Cc1cccn2c(=O)c3c(nc12)N1CCC(Cc2ccccc2)CC1C1(C3)C(=O)N(C)C(=O)N(C)C1=O (configuration not stated)	0	6	10	1	56*	1
COc1ccc(SCC2CN(C)CCC2c2ccc(F)cc2)cc1 (configuration not stated)	/	-4	34	2	67*	2
COc1ccc(CNCCc2ccc3c(c2)OCO3)cc1Br	2	7	-8	0	6	0
COC(=O)C(O)(c1c(C)[nH]n(-c2ccccc2)c1=O)C(F)(F)F (configuration not stated)	3	12	8	0	2	-1
C(=NN1CCCCCC1)c1c[nH]c2ccccc12	/	/	/	1	/	-1
CCN(CC)P(=O)(NC(=O)c1cccn1C)N(CC)CC	2	-2	-84*	0	-89	1
COc1cc2c(cc1OC)-c1c3c(cc4c1[C@@H](C2)N(C)CC4)OCO3	0	55*	0	0	6	2
CN(C)[C@@H]1C(=O)C(C(N)=O)=C(O)[C@@]2(O)C(=O)C3=C(O)c4c(O)cccc4[C@@](C)(O)C3C[C@@H]12 (some centres not stated)	/	0	-2	19*	2	-1
C[N+]1(CC2COC(c3ccco3)O2)CCCCC1 (configuration not stated)	0	0	-66*	1	-75	0
CC(=NCc1ccc2c(c1)OCO2)c1c(O)n(C)c(=O)n(C)c1=O	6	58*	-3	-2	-4	-1
CCOc1cc(/C=C2\C(=O)NC(=O)N(C)C2=O)cc([N+](=O)[O-])c1O	-3	-2	-1	2	1	13*
COc1cccc(C2CCN(C)C2)c1 (configuration not stated)	/	/	/	2	/	1
COc1cc(C)c(CN2CC=C(c3ccc(F)cc3)CC2)cc1C	3	-2	-8	0	-2	0
